Results taken from ChEMBL document CHEMBL3988442, “University of Dundee, Small-Polar-MMV Screening Library” (2021).

Legend:
[1] = molecular target: T1, Aspartate--tRNA(Asp/Asn) ligase (Mycobacterium tuberculosis (strain ATCC 25618 / H37Rv)) (UniProt P9WFW3); assay: Assay for Asp RNA synthetase-1 from Mycobacterium tuberculosis; type: functional; parameters: scale not given: direction of the effect not stated beside the values; conditions: 30 µM; also: in the data most compounds retested in dose-response had high values
T1 sequence (whole entry): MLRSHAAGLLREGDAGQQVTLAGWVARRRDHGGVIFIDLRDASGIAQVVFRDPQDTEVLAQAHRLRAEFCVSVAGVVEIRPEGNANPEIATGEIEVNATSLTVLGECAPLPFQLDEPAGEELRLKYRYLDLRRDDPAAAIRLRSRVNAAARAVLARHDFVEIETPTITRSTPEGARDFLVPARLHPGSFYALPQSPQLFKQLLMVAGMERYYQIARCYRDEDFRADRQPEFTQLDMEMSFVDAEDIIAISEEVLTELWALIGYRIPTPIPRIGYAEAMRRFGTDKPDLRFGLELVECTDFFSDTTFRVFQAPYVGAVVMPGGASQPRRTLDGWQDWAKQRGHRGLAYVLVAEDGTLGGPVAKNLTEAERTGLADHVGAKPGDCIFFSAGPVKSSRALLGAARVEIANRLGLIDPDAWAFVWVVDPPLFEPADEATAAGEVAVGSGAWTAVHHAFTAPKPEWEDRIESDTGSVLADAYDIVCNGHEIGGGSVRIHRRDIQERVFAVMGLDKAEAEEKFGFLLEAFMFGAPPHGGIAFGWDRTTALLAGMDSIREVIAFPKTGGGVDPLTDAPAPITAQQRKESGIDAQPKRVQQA

[2] = molecular target: Shiga toxin 2 (Escherichia coli O157:H7) (UniProt P09385+P09386); assay: E. coli 0.157:H7 Shiga Toxin SOP - stx2 screening assay; type: functional; parameters: scale not given: direction of the effect not stated beside the values; conditions: 30 µM

CCn1c(C(=O)N2CCN(CC(C)O)CC2)cc2ccccc21 (stereo not drawn)
Percent Effect [1]: -4.64%
Percent Effect [2]: -48.2%

CC(C)N1CCC(Cc2cc(-c3cccc(C(=O)O)c3)ncn2)C1 (stereo not drawn)
Percent Effect [1]: -2.43%
Percent Effect [2]: 2.16%

CCn1nc(C)cc1C(=O)Nc1cc(F)ccc1OCC1CCCO1 (stereo not drawn)
Percent Effect [1]: -3.81%
Percent Effect [2]: 34.1%

COc1ccc(NCc2nc(=O)n(CCC(C)C)[nH]2)cc1
Percent Effect [1]: -2.01%
Percent Effect [2]: 5.42%

CCCN1CCN(C(=O)c2scnc2C)CC1
Percent Effect [1]: -0.389%
Percent Effect [2]: 5.75%

CCN1CCCC1CN(CCN(C)C)S(=O)(=O)c1ccc(C#N)cc1 (stereo not drawn)
Percent Effect [1]: -3.16%
Percent Effect [2]: -8.05%

Cc1cc(C)n(CC2CCCN2C(=O)CCc2cscn2)n1 (stereo not drawn)
Percent Effect [1]: -0.678%
Percent Effect [2]: 17%

CN(C)c1ccc(CNc2cncc(-n3cccn3)n2)cc1
Percent Effect [1]: -4.37%
Percent Effect [2]: -28%

Cc1cnc(CN2CCOC(CNc3cccnn3)C2)cn1 (stereo not drawn)
Percent Effect [1]: -2.97%
Percent Effect [2]: 6.13%

CCC1CN(C(=O)c2ccc(=O)[nH]c2)CCC(=O)N1Cc1ccccc1 (stereo not drawn)
Percent Effect [1]: -4.62%
Percent Effect [2]: 5.03%

CO[C@H]1CN(C(=O)c2ccc3oc(C)cc3c2)CC[C@@]12CCCO2
Percent Effect [1]: 1.12%
Percent Effect [2]: 7.39%

CNc1nc2c(s1)C(c1c(F)cccc1Cl)CC(=O)N2 (stereo not drawn)
Percent Effect [1]: 61.3%
Percent Effect [2]: 3.13%

CC1CCN(CCCNS(=O)(=O)c2cccc(F)c2)CC1
Percent Effect [1]: 11.5%
Percent Effect [2]: -61.6%

CS(=O)(=O)N1CCCCCC1C1CCN(c2ncccn2)CC1 (stereo not drawn)
Percent Effect [1]: -3.75%
Percent Effect [2]: 24.4%

COCCc1noc(CNC2CCSC2)n1 (stereo not drawn)
Percent Effect [1]: -5.83%
Percent Effect [2]: 6.26%

c1ccc2oc(NC3CCCN(Cc4noc(C5CC5)n4)C3)nc2c1 (stereo not drawn)
Percent Effect [1]: -5.59%
Percent Effect [2]: -6.82%

COc1ccc(Br)c(C(=O)NCC2CCN(C(=O)c3ccoc3)CC2)c1
Percent Effect [1]: -5.03%
Percent Effect [2]: 0.84%

CC(NC(=O)NCCCc1n[nH]c(N)c1C#N)c1cccs1 (stereo not drawn)
Percent Effect [1]: -7.85%
Percent Effect [2]: -34.7%

O=C(NC1CCS(=O)(=O)C1)c1sccc1-c1ccc(F)cc1 (stereo not drawn)
Percent Effect [1]: -5.43%
Percent Effect [2]: 3.12%
